Laboratory results: paper PMC6212790, “How bacterial xenogeneic silencer rok distinguishes foreign from self DNA in its resident genome”
In all, about 33,000 sequences were measured (“e-score”: median about -0.037, highest 2% from about 0.34 on). This is one part of a sample in which the highest values are shown more often than they occur.

Target: T1, GST-Rok (full length) (Bacillus subtilis subsp. subtilis str. …, UniProt O34857 1-191)
T1 sequence: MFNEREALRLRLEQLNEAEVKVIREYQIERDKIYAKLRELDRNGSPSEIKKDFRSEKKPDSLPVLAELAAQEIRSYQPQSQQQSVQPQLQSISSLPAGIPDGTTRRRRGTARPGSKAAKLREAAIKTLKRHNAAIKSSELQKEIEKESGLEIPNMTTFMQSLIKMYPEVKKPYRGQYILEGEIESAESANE
Test: protein binding microarray; Rok is a gene silencer of Bacillus subtilis; high values mean tight binding
Conditions: protein: recombinant; tags: GST (pTH5325, pDEST15-Magic modified); dsDNA, one strand shown
Outline: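 Each has a 25-mer constant primer and a 35-mer variable part from a de Bruijn sequence of order 10, covering every non-palindromic 8-mer at least 32 times (palindromic 16). Preference for each 8-mer is given as a rank-based, unitless enrichment score (E-score). Its range runs from 0.5 (most favored) to −0.5 (most disfavored).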

Row | Sequence | binding signal
1 | TAGTACGA | 0.359 E-score
2 | CGTACTAA | 0.217 E-score
3 | GATTTATA | 0.315 E-score
4 | CTATATCC | 0.0894 E-score
5 | AACTTATA | 0.403 E-score
6 | ACAAAATA | 0.34 E-score
7 | CACTACTA | 0.354 E-score
8 | AGAGTTAC | 0.152 E-score
9 | TCAAGCAA | -0.0617 E-score
10 | TATATAAA | 0.399 E-score
11 | AGTAGAAG | 0.228 E-score
12 | ACGTAGAT | 0.222 E-score
13 | CAAAGACC | -0.0604 E-score
14 | TCGTAGAA | 0.131 E-score
15 | AGAAAGAT | 0.0756 E-score
16 | GTTATGAA | 0.155 E-score
17 | ATTACTGC | 0.138 E-score
18 | CGGCGGTC | -0.184 E-score
19 | AAGATATA | 0.313 E-score
20 | TACTATGA | 0.228 E-score
21 | CCAGTTTC | -0.0817 E-score
22 | AATTTGGT | 0.177 E-score
23 | TAACAGTA | 0.355 E-score
24 | AAATTCTT | 0.0789 E-score
25 | ATAAGGAC | -0.2 E-score

Row | Sequence | binding signal
26 | CATAATCA | 0.164 E-score
27 | AAAATAGT | 0.407 E-score
28 | AGTGGAGG | -0.0535 E-score
29 | CTATTTCC | 0.18 E-score
30 | ATCTAATC | 0.351 E-score
31 | CACATATG | 0.266 E-score
32 | GCTACTAA | 0.199 E-score
33 | ACAGCATG | 0.0491 E-score
34 | ATAATTAG | 0.317 E-score
35 | ATTAGATA | 0.367 E-score
36 | CTATTTAA | 0.0252 E-score
37 | GTAAACTA | 0.351 E-score
38 | ATAATTCA | 0.21 E-score
39 | CACTATAA | 0.303 E-score
40 | CACAAACA | 0.0611 E-score
41 | GTAGTACA | 0.236 E-score
42 | CGATTATA | 0.215 E-score
43 | AAATGTAT | 0.281 E-score
44 | GCTAGTCA | -0.0821 E-score
45 | ACATTAAA | 0.108 E-score
46 | GATTGCAA | 0.0926 E-score
47 | AAATAGGC | 0.00361 E-score
48 | AGAGCACA | -0.114 E-score
49 | CTACTAGA | 0.32 E-score
50 | CTATACAC | 0.216 E-score

Row | Sequence | binding signal
51 | CTAAGCAG | -0.152 E-score
52 | TCCTTAAA | -0.0816 E-score
53 | TATAGTCA | 0.159 E-score
54 | AAGTAGAG | 0.104 E-score
55 | ACTAGTCG | 0.292 E-score
56 | CAATCTAA | 0.172 E-score
57 | CAAATATG | 0.194 E-score
58 | AATACTAC | 0.419 E-score
59 | CTTACGTA | 0.179 E-score
60 | ATAACATA | 0.365 E-score
61 | ATGTACAG | 0.3 E-score
62 | ACTGATAA | 0.273 E-score
63 | CAAATATA | 0.345 E-score
64 | AGGCAACG | -0.102 E-score
65 | GGTAAAAC | 0.192 E-score
66 | TCGTTCAA | 0.0056 E-score
67 | ACTATACG | 0.0122 E-score
68 | GTATAAAA | 0.343 E-score
69 | TAAATCGA | 0.0795 E-score
70 | ATGTACAT | 0.409 E-score
71 | CCTATCCA | -0.0329 E-score
72 | GTGCTATA | 0.147 E-score
73 | ACTAGTCA | 0.352 E-score
74 | CCTAACAG | 0.0291 E-score
75 | TACCGAAA | 0.225 E-score

Row | Sequence | binding signal
76 | CATGTAGG | 0.116 E-score
77 | GAGTTGAA | 0.00685 E-score
78 | TATATGGA | 0.343 E-score
79 | ATAATATC | 0.274 E-score
80 | GCATACTA | 0.325 E-score
81 | GTATTTTA | 0.411 E-score
82 | CGGCGAAG | 0.0313 E-score
83 | GTAAAATA | 0.328 E-score
84 | CGCGCTGA | 0.105 E-score
85 | TAGCTAAA | 0.214 E-score
86 | AGTTTCTC | 0.274 E-score
87 | ATACAATC | 0.192 E-score
88 | CCTTCACA | 0.0629 E-score
89 | AGGTAGAG | 0.122 E-score
90 | AAGTCCCG | -0.14 E-score
91 | AAAATTTA | 0.293 E-score
92 | CATACCTA | 0.334 E-score
93 | AATTATAC | 0.377 E-score
94 | GATACTAA | 0.307 E-score
95 | GAAGTAGC | 0.182 E-score
96 | CGAAGCAA | -0.114 E-score
97 | AGATAGAC | 0.108 E-score
98 | AGCTACCA | 0.358 E-score
99 | GACTAGGA | -0.00844 E-score
100 | CTAGTTGC | 0.281 E-score

Row | Sequence | binding signal
101 | TATTGAAA | 0.0126 E-score
102 | CTCATCCA | 0.013 E-score
103 | ACCTTCTG | -0.0843 E-score
104 | CTAGTAAC | 0.303 E-score
105 | AAAACGAC | -0.0861 E-score
106 | TCGGTAAA | 0.136 E-score
107 | CAGTTTTC | 0.0134 E-score
108 | ACATACTA | 0.361 E-score
109 | ACTACTAT | 0.465 E-score
110 | GCTAACTA | 0.341 E-score
111 | TCTCTGCA | 0.0197 E-score
112 | ATTATGTA | 0.358 E-score
113 | CATTAATA | 0.171 E-score
114 | GAATTTAA | 0.0678 E-score
115 | CTACATAG | 0.153 E-score
116 | TAAGCCGA | -0.0712 E-score
117 | TATAACGA | 0.245 E-score
118 | TACTAGAA | 0.375 E-score
119 | ACACTAGT | 0.32 E-score
120 | AACGACCG | -0.0771 E-score
121 | ATATTTTG | 0.297 E-score
122 | AGGACTAC | -0.0384 E-score
123 | CCTGAGCA | -0.194 E-score
124 | ACACTAAA | 0.174 E-score
125 | GGTACTAA | 0.138 E-score

Row | Sequence | binding signal
126 | TCTTAAGA | 0.00924 E-score
127 | CACTAGTG | 0.0643 E-score
128 | AATACTGA | 0.188 E-score
129 | CCATAAAC | -0.00276 E-score
130 | AACTCTGA | 0.0339 E-score
131 | CGAAAAGA | 0.00822 E-score
132 | AGAAACAT | 0.155 E-score
133 | AAAATATT | 0.358 E-score
134 | CATTTTAA | 0.0564 E-score
135 | GATTGTAC | 0.317 E-score
136 | CCAGTAGA | 0.166 E-score
137 | TAAAATTA | 0.199 E-score
138 | TGCTTGAA | -0.0266 E-score
139 | AAGCGACT | 0.0908 E-score
140 | AAATTACT | 0.386 E-score
141 | CACTAATG | 0.154 E-score
142 | ATAAATTG | 0.336 E-score
143 | ATAGTTAC | 0.349 E-score
144 | ATGGGCCG | -0.146 E-score
145 | CGCCATTC | -0.0796 E-score
146 | AAGCTAGC | 0.137 E-score
147 | ACCTTAGA | 0.00282 E-score
148 | AACTAGCT | 0.317 E-score
149 | TGATATAA | 0.371 E-score
150 | CTCCATAC | 0.166 E-score

Row | Sequence | binding signal
151 | GCGGTAGA | 0.337 E-score
152 | CAGAGTTA | -0.0506 E-score
153 | ATACAATG | 0.254 E-score
154 | GCTTTCTA | 0.224 E-score
155 | ATGAGATC | 0.0598 E-score
156 | AGTGACAT | 0.101 E-score
157 | AGTCCAAA | -0.0624 E-score
158 | AGTAATTA | 0.381 E-score
159 | CCTACTAG | 0.0992 E-score
160 | ACGGTTAG | -0.0112 E-score
161 | ATAACCAA | 0.276 E-score
162 | CACTTATC | 0.23 E-score
163 | AGGATTAG | 0.158 E-score
164 | GACTAATA | 0.225 E-score
165 | GATTTACC | 0.275 E-score
166 | AAAACTAC | 0.453 E-score
167 | ATTTTATG | 0.251 E-score
168 | ATATTTAG | 0.287 E-score
169 | CGTAGATC | 0.21 E-score
170 | AAAGGTTG | -0.0391 E-score
171 | AACAACAC | -0.114 E-score
172 | AACATCTA | 0.236 E-score
